Data on seven molecules can be found in PubChem BioAssay (NCI).

What all share (test): NCI-60 one-dose screen, 48 h (100 = growth as untreated, 0 = no growth, -100 = all killed)
Details in all cases: 10 µM unless noted

Test [1] deals with HCT-15 colon.
Test [2] deals with HT29 colon.
Test [3] relates to SNB-75 CNS.
Test [4] relates to SNB-19 CNS.
The test system of test [5] is U251 CNS.
In test [6] the test system is PC-3 prostate.
Test [7] concerns SK-MEL-5 melanoma.
The subject of test [8] is UACC-62 melanoma.
Test [9] deals with LOX IMVI melanoma.
Test [10] relates to SK-MEL-28 melanoma.
The test system of test [11] is SK-MEL-2 melanoma.
Test [12] concerns EKVX NSCLC.
Test [13] concerns SN12C renal.
Test [14] deals with UO-31 renal.
The test system of test [15] is TK-10 renal.
The test system of test [16] is ACHN renal.
Test [17] deals with CAKI-1 renal.
The test system of test [18] is A498 renal.
Test [19] concerns CCRF-CEM leukemia.
The test system of test [20] is MOLT-4 leukemia.

Each structure is given as a SMILES string. Where “and” joins values, the source holds several entries; their conditions need not be identical. Equal entries are not always repeated. This is part of a sample that, as a whole, favours compounds with a hit. Of some 83,000 tested, about 20% had one in any assay.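 Plates (96-well) were seeded with cells, treated with compound at one concentration, and incubated for 48 hours before percent growth was determined.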 Calls of active or inactive are those of the source. Rule for the calls: active = growth percent below 10; inactive = the rest.

In the case of `Cc1ncsc1CCO`, the growth is 111% (inactive) and 106% (inactive) in test [1]; 101% (inactive) and 95.6% (inactive) in test [2]; 111% (inactive) and 91.5% (inactive) in test [3]; 108% (inactive) and 103% (inactive) in test [4]; 99.6% (inactive) and 99.8% (inactive) in [5]; 103% (inactive) and 98.3% (inactive) in test [6]. Also, the growth in test [7] is 109% (inactive) and 98.2% (inactive); in test [8] it was 111% (inactive) and 95.5% (inactive); in [9] it was 97.6% (inactive) and 103% (inactive); in [10], 116% (inactive) and 104% (inactive); in test [11], 96.1% (inactive) and 107% (inactive); in test [12], 112% (inactive) and 99.6% (inactive). The growth in [13] was 109% (inactive) and 96.6% (inactive); in test [14], 95.7% (inactive) and 89.7% (inactive); in [15] it was 103% (inactive) and 89.4% (inactive); in test [16], 107% (inactive); in test [17], 101% (inactive); in test [18] it was 81.3% (inactive) and 97.6% (inactive). Further, the growth in test [19] is 39.9% (inactive) and 121% (inactive); in test [20], 105% (inactive) and 116% (inactive).

As for `COc1ccc(-c2ncnc3c2ncn3C/C=C/CCl)cc1`, the growth in test [1] is 61% (inactive) and 81.2% (inactive); in [2], 84.6% (inactive) and 84.3% (inactive); in test [3], 128% (inactive) and 105% (inactive); in [4], 87.8% (inactive) and 78.5% (inactive); in test [5], 64.2% (inactive) and 77.3% (inactive); in [6], 83.8% (inactive) and 87% (inactive). In addition, the growth is 85.7% (inactive) and 82.4% (inactive) in [7]; 76.6% (inactive) and 74% (inactive) in [8]; 54.2% (inactive) and 70.1% (inactive) in test [9]; 98.4% (inactive) and 98.9% (inactive) in test [10]; 68.6% (inactive) and 59.2% (inactive) in [11]; 108% (inactive) and 106% (inactive) in [12]. Also, the growth was 83.6% (inactive) and 79.6% (inactive) in test [13]; 60.3% (inactive) and 85.8% (inactive) in test [14]; 86.3% (inactive) and 95.3% (inactive) in test [15]; 59.4% (inactive) and 79.3% (inactive) in test [16]; 70.8% (inactive) and 90.8% (inactive) in [17]; 68.4% (inactive) and 85.6% (inactive) in test [18]. Also, the growth in test [19] is 63.2% (inactive) and 56.7% (inactive); in test [20] it was 48.9% (inactive).

In the case of `CN(C)CCCNC1=C(Cl)C(=O)c2ccccc2C1=O`, the growth was -62.2% (active) and -49.3% (active) in test [1]; -26% (active) and -31.7% (active) in test [2]; 64.1% (inactive) and 47.8% (inactive) in test [3]; 53.1% (inactive) and -9.85% (active) in test [4]; -63% (active) and -94.2% (active) in test [5]; 56.8% (inactive) and 53.6% (inactive) in [6]. In addition, the growth in test [7] is -94.2% (active) and -100% (active); in test [8], 28.6% (inactive) and -13.8% (active); in [9], -43.5% (active); in test [10], 83.2% (inactive) and 83.7% (inactive); in [11] it was 87.6% (inactive) and -34.4% (active); in [12] it was 30.2% (inactive) and -44.6% (active). The growth in test [13] was 67.1% (inactive) and -98.3% (active); in [14], 73.8% (inactive) and 47.6% (inactive); in [15], 120% (inactive) and 116% (inactive); in test [16], 92.7% (inactive) and 92.5% (inactive); in test [17], 91.3% (inactive) and 104% (inactive); in test [18], 103% (inactive) and 85.4% (inactive). In addition, the growth in [19] was 80% (inactive) and 81.3% (inactive); in test [20], 57% (inactive) and 79.3% (inactive).

In the case of `COc1ccc(S(=O)(=O)N2CCOCC2)cc1NC(=O)c1[nH]c(C)c2c1CCCCC2=O`, the growth was 104% (inactive) and 26.9% (inactive) in [1]; 112% (inactive) and 31.7% (inactive) in [2]; 101% (inactive) and 7.61% (active) in test [3]; 98.7% (inactive) and 64.1% (inactive) in test [4]; 97.9% (inactive) and 63.2% (inactive) in test [5]; 46.4% (inactive) in test [6]. Moreover, the growth in test [7] was 97.8% (inactive) and 70.9% (inactive); in [8] it was 98.2% (inactive) and 33.3% (inactive); in [9] it was 98.6% (inactive) and 23.5% (inactive); in test [10], 101% (inactive) and 62.5% (inactive); in test [11] it was 105% (inactive) and 67.5% (inactive); in [12] it was 103% (inactive) and 54% (inactive). Also, the growth in [13] is 98.3% (inactive) and 64.4% (inactive); in test [14], 90.5% (inactive) and 32% (inactive); in [15] it was 103% (inactive) and 28.5% (inactive); in test [16], 107% (inactive) and 50.6% (inactive); in test [17] it was 96.6% (inactive) and 15.7% (inactive); in test [18], 93.5% (inactive) and -15.8% (active). Further, the growth is 111% (inactive) and 58.9% (inactive) in test [19]; 104% (inactive) and 65.9% (inactive) in test [20].

Regarding `OCCN1CCN(CCO)CC1`, the growth was 102% (inactive) and 101% (inactive) and 107% (inactive) in test [1]; 108% (inactive) and 101% (inactive) and 110% (inactive) in test [2]; 111% (inactive) and 83.4% (inactive) and 96.1% (inactive) in [3]; 99.2% (inactive) and 113% (inactive) in test [4]; 95.7% (inactive) and 98% (inactive) and 105% (inactive) in test [5]; 91.7% (inactive) and 99.9% (inactive) and 96.2% (inactive) in test [6]. Also, the growth was 102% (inactive) and 92% (inactive) and 115% (inactive) in test [7]; 99.5% (inactive) and 92.6% (inactive) and 109% (inactive) in test [8]; 92.9% (inactive) and 93.2% (inactive) and 111% (inactive) in [9]; 33.7% (inactive) and 104% (inactive) and 106% (inactive) in [10]; 104% (inactive) and 97.3% (inactive) and 115% (inactive) in test [11]; 107% (inactive) and 85.1% (inactive) and 114% (inactive) in [12]. For the same molecule, the growth in test [13] is 98.1% (inactive) and 89.2% (inactive) and 112% (inactive); in test [14], 81.9% (inactive) and 89.7% (inactive) and 86.7% (inactive); in test [15], 93.6% (inactive) and 107% (inactive) and 108% (inactive); in [16], 99.1% (inactive) and 98% (inactive) and 104% (inactive); in [17], 104% (inactive) and 81.4% (inactive) and 120% (inactive); in test [18], 110% (inactive) and 95.5% (inactive) and 101% (inactive). Further, the growth in test [19] is 99.5% (inactive) and 88.4% (inactive) and 98% (inactive); in [20], 92.9% (inactive) and 96.2% (inactive) and 97.8% (inactive).

As for `CC1=C(/C=C/C(C)=C/C=C/C(C)=C/C(=O)O)C(C)(C)CCC1`, the growth in [1] is 91.4% (inactive) and 81.1% (inactive) and 92% (inactive); in [2], 88.7% (inactive) and 89.2% (inactive) and 96% (inactive); in test [3], 122% (inactive) and 72.2% (inactive) and 79.7% (inactive); in [4], 86.1% (inactive) and 97.4% (inactive) and 90.3% (inactive); in test [5], 83.2% (inactive) and 87.1% (inactive) and 90.4% (inactive); in [6], 88.3% (inactive) and 89.7% (inactive) and 101% (inactive). For the same molecule, the growth is 83.5% (inactive) and 86.5% (inactive) and 99.3% (inactive) in [7]; 73.2% (inactive) and 80.4% (inactive) and 61.3% (inactive) in [8]; 91% (inactive) and 85.3% (inactive) and 89.9% (inactive) in [9]; 109% (inactive) and 116% (inactive) in test [10]; 87.5% (inactive) and 94.7% (inactive) in test [11]; 84% (inactive) and 92.2% (inactive) and 87.7% (inactive) in test [12]. The growth was 81% (inactive) and 85.3% (inactive) and 73.8% (inactive) in [13]; 80.9% (inactive) and 64.5% (inactive) and 86.8% (inactive) in test [14]; 101% (inactive) and 99.5% (inactive) and 109% (inactive) in [15]; 94.9% (inactive) and 98.9% (inactive) and 94.8% (inactive) in test [16]; 81.3% (inactive) and 87% (inactive) and 82.9% (inactive) in test [17]; 20.2% (inactive) and 109% (inactive) and 86.7% (inactive) in test [18]. In addition, the growth is 78.5% (inactive) and 92.8% (inactive) and 103% (inactive) in test [19]; 59.3% (inactive) and 99% (inactive) and 83.8% (inactive) in test [20].

Regarding `CC(=O)Nc1ccc2cc3ccc(NC(C)=O)cc3nc2c1`, the growth in test [1] is 103% (inactive) and 106% (inactive); in test [2], 97.3% (inactive) and 90.1% (inactive); in test [3], 71.1% (inactive) and 83.1% (inactive); in [4], 79.2% (inactive) and 73.4% (inactive); in test [5], 74.3% (inactive) and 72.3% (inactive); in [6], 75.1% (inactive) and 42.4% (inactive). In addition, the growth in test [7] is 92.2% (inactive) and 105% (inactive); in test [8], 82.2% (inactive) and 85.7% (inactive); in test [9], 89% (inactive) and 85.9% (inactive); in test [10] it was 110% (inactive) and 139% (inactive); in test [11], 95.9% (inactive) and 108% (inactive); in test [12], 80.6% (inactive) and 78.4% (inactive). Moreover, the growth is 52.6% (inactive) and 52.2% (inactive) in test [13]; 79% (inactive) and 76% (inactive) in test [14]; 136% (inactive) and 119% (inactive) in test [15]; 79.1% (inactive) and 58.4% (inactive) in test [16]; 45.9% (inactive) and 97.2% (inactive) in [17]; 115% (inactive) and 113% (inactive) in test [18]. The growth was 78.9% (inactive) and 104% (inactive) in test [19]; 54.9% (inactive) and 74.7% (inactive) in [20].
